Screening data (PubChem)
Only a selection was taken, and hits are over-represented in it overall.
Dicer processing: blocks human Dicer maturation of pre-miR-21; Q9UPY3; cat-ELCCA pre-miR-21 Dicer processing, chemiluminescence; hits give high values; z-score at 25 µM; 47,000 compounds, 6% hits; AID 1347074; in the data active = z-score above about 3, passing the limit was not always enough;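 note: higher signal means more uncleaved substrate so more Dicer inhibition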
Target sequence (Q9UPY3 whole entry, looked up): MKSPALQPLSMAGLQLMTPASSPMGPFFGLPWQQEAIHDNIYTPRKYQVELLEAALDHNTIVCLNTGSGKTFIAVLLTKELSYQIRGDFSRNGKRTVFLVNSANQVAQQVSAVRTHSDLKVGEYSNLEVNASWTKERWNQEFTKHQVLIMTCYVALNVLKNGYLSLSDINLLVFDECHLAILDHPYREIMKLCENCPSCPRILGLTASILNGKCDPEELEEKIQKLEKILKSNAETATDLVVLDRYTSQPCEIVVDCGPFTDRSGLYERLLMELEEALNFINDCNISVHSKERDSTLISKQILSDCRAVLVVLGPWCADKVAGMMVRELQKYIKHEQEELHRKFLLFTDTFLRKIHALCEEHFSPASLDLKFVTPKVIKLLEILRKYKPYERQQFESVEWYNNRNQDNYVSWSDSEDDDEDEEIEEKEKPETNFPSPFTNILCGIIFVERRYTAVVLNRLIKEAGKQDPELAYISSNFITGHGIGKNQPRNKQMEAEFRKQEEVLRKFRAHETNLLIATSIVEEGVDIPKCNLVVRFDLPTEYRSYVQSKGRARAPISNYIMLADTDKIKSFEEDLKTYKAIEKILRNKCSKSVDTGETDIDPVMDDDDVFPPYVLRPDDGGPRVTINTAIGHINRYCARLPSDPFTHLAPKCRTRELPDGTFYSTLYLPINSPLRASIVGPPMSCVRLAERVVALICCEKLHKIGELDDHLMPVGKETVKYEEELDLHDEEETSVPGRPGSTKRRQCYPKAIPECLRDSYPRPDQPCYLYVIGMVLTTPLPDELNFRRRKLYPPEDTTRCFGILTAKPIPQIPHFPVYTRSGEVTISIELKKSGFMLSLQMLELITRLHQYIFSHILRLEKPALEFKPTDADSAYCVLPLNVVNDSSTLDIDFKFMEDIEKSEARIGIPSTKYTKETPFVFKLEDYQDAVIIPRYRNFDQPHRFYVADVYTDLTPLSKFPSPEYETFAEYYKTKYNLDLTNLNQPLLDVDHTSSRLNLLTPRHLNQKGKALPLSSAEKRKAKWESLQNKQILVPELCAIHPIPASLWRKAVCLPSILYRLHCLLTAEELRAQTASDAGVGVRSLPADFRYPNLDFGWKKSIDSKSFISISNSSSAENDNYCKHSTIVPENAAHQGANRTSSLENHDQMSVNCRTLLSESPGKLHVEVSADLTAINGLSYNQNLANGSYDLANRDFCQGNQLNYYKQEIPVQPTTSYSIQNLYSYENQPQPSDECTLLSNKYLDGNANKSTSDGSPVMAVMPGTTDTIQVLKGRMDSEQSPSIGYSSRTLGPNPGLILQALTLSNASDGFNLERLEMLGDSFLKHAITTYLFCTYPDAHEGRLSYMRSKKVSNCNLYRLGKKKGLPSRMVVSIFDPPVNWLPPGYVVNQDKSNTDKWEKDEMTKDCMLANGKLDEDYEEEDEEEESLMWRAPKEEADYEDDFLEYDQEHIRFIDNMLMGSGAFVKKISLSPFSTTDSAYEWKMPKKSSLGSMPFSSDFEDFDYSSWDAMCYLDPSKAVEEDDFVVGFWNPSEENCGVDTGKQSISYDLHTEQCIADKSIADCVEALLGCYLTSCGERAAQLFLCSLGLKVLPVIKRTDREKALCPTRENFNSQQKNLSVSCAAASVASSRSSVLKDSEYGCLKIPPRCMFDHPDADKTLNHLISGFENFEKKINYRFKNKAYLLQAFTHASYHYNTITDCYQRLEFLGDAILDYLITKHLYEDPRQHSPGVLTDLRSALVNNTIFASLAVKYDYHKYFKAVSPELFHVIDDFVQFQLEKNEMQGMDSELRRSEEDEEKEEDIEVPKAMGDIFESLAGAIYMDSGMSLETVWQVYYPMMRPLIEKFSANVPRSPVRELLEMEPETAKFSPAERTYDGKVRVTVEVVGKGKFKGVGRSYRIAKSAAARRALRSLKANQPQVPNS
Of the large screens only hits and unclear results are named; the others gave an inactive call.

O=S(=O)(c1ccc(-c2cn3ccccc3n2)cc1)N1CCOCC1	none
Cc1ccc2nc(SCc3nc(-c4ccccc4C)no3)[nH]c2c1	Dicer processing 3
COCCNS(=O)(=O)c1ccc(OC)c(-c2nnc3c4ccccc4c(C)nn23)c1	none
O=C(CSC1=NCCCCC1)c1ccc([N+](=O)[O-])cc1	none
CCOC(=O)C(O)(c1ccc(NC(=O)Nc2cccc(Cl)c2)c(C)c1)C(F)(F)F (stereo unspecified)	none
COc1ccccc1C1C2=C(Nc3c1c(=O)[nH]c(=O)n3C)c1ccccc1C2=O (stereo unspecified)	none
N#Cc1ccc(CSC(N)=Nc2ccccc2)cc1	none
CCCCc1ccc(-c2c3oc(N)c(C(=O)OCC)c3cc3oc(N)c(C(=O)OCC)c23)cc1	none
CCCc1c(C)nc2scc(-c3ccccc3)n2c1=O	none
CSCCC1Oc2ccccc2C2CC(c3cc(C)ccc3O)=NN12 (stereo unspecified)	none
CC(=O)Nc1nc(-c2ccc3ccccc3c2)cs1	none
Clc1cc(Cl)c2c(c1)C=C1CCCCC1(N1CCCC1)O2 (stereo unspecified)	none
Cc1cc2oc(=O)sc2cc1NS(=O)(=O)c1cccc2cccnc12	none
COC(=O)c1sc(Br)c(Br)c1O	none
CNc1ncnc(NNC(=O)Nc2cccc(Cl)c2)c1[N+](=O)[O-]	none
Cc1cc(Cl)ccc1NC(=S)NN	Dicer processing 3.4
Cc1cc(C)n2nc(C)c(-c3ccc(Cl)cc3)c2n1	none
Cc1ccc(CNc2ccc(N3CCOCC3)c(Cl)c2)s1	none
COc1cccc(C2CCCC/C2=N/O)c1 (stereo unspecified)	none
CCOC(=O)c1c(CN(C)C)n(C)c2cc(Br)c(O)c(CN(C)C)c12	none
COC(=O)/C=C(/Sc1cc(C)c(Cl)cc1C)C(=O)OC	none
CCOC(=O)CC1=Nn2c(nnc2-c2cc(Cl)cc(Cl)c2)SC1	none
Cc1onc(-c2ccccc2)c1-c1csc(Nc2ccc(Cl)cc2)n1	none
COC(=O)c1sccc1N/N=C/c1ccc(F)cc1	none
CCOC(=O)c1c(NC(=O)COc2ccccc2)sc2c1CC(C)(C)OC2	none
O=C1CC(c2c[nH]c3ccccc23)C(=O)N1c1ccccc1 (stereo unspecified)	none
CSc1ccc(/C=C/c2nc3n(n2)C=COc2ccccc2-3)cc1	none
O=C(c1ccncc1)N(c1ccc2oc(=O)sc2c1)S(=O)(=O)c1ccc(Cl)cc1	none
Cc1ccc(-c2cc(NC3=CC(=O)CC(C)(C)C3)n[nH]2)cc1	Dicer processing 3.7
COCCOC(=O)c1ccc2nc(N)sc2c1	none
O=C(O)c1ccc2ccccc2c1-c1c(C(=O)O)ccc2ccccc12	none
Cc1ccccc1-c1nc(NC(=O)CSc2ncnc3sc(C)c(C)c23)ns1	Dicer processing 3.03
COCCN1C(=O)c2oc3ccc(F)cc3c(=O)c2C1c1ccc(C(=O)OC)cc1 (stereo unspecified)	none
Clc1ccc(N=C2c3ccccc3CN2c2ccc(Cl)cc2)cc1	none
O=S(=O)(c1ccc(Cl)cc1)n1cnc2ccccc21	none
C=C1c2cc(C)c(C)cc2NC(=O)N1c1ccccc1	none
COc1ccc(O)c(C2=NN3C(C2)c2ccccc2OC3c2cccnc2)c1 (stereo unspecified)	none
CCOC(=O)C1=C(C)NC2=C(C(=O)CC(c3ccc(Cl)cc3)C2)C1c1ccc(N(C)C)cc1 (stereo unspecified)	none
COC(=O)Nc1c(-c2ccccc2)nc2ccccn12	none
CCCOC(=O)C1=C(C)NC2=C(C(=O)CC(C)(C)C2)C1c1ccc(CC)cc1 (stereo unspecified)	none
Cc1ccc(S(=O)(=O)Oc2ccc(Cl)cc2Sc2cc(Cl)ccc2OS(=O)(=O)c2ccc(C)cc2)cc1	none
CC(C)(C)c1ccc(N2C(=O)CC(c3ccccc3)C2=O)cc1 (stereo unspecified)	Dicer processing 5.3
Cc1ccc(C(=O)CN2/C(=C(/O)c3ccccc3)C(=O)c3ccccc3S2(=O)=O)c(C)c1	none
Cc1nc(-c2ccc(Cl)cc2)cs1	none
Cc1nc2ccc(N3NOC=C3O)cc2s1	none
COc1ccc(-c2nc3n(n2)C(=O)CC(c2cccc4ccccc24)S3)cc1 (stereo unspecified)	Dicer processing 4.24
CC(=O)NS(=O)(=O)c1ccc(N=Cc2ccco2)cc1	none
O=C(Nc1c(-c2ccccc2)nc2ccccn12)c1ccco1	Dicer processing 4.89
C/C(=N\Nc1c(Cl)cc(Cl)cc1Cl)c1cc(F)ccc1O	none
CC(O)C(Nc1ccccc1CC(=O)OC(C)(C)C)C(=O)O (stereo unspecified)	none
CCOC(=O)c1noc(C)c1-c1csc(N/N=C/c2ccccc2)n1	none
CCOC(=O)c1c(N)sc2c(OCc3ccccc3)c(Br)ccc12	none
Cc1ccc(N2C(=O)C3C4C=CC(CO)(O4)C3C2=O)cc1Br (stereo unspecified)	none
COc1ccc(C2=NN3C(C2)c2cc(Cl)ccc2OC3c2ccncc2)cc1 (stereo unspecified)	Dicer processing 9.1
COC(=O)c1ccc(CN2C(=O)C(=O)c3ccccc32)o1	Dicer processing 3.7
O=C(O)C1CC(=O)N(Cc2ccco2)C1 (stereo unspecified)	none
COc1cccc(C2c3c(oc4ccccc4c3=O)C(=O)N2c2nnc(C(C)C)s2)c1 (stereo unspecified)	none
c1ccc(CN2CCC(c3cccs3)=N2)cc1	none
Cc1ccc(S(=O)(=O)N=S(c2ccc(C(=O)O)cc2)c2ccc(C(=O)O)cc2)cc1	none
Cc1ccc(N)c(C(=O)Nc2ccc(Cl)cc2)c1	Dicer processing 5.1
OC1(C#Cc2ccccc2)c2ccccc2-c2ncccc21 (stereo unspecified)	none
Cc1ccc(S(=O)(=O)/C(C#N)=C/Nc2cc(C(F)(F)F)cc(C(F)(F)F)c2)cc1	Dicer processing 3.7
CC(C(Sc1ccccc1N)c1ccc(F)cc1)[N+](=O)[O-] (stereo unspecified)	none
CSc1ccccc1NC(=O)C1CC(c2cccc(Br)c2)=NO1 (stereo unspecified)	none
CC1=C(C(=O)OCC2CCCO2)C(c2ccccc2F)C2=C(CC(C)(C)CC2=O)N1 (stereo unspecified)	Dicer processing 4.7
COc1cc(C)nc(N(CCO)CCO)n1	Dicer processing 5.89
CCn1c(SCC(=O)c2c(C)[nH]c3ccccc23)nnc1-c1ccco1	none
Cc1cc(Oc2ccnc3cc(Cl)ccc23)ccc1Cl	Dicer processing 29
Cn1c(Sc2cc(C(F)(F)F)nc3cc(C(C)(C)C)nn23)nnc1C(F)(F)F	none
COc1ccc(C2CC(=O)C3=C(C2)Nc2ccccc2NC3c2ccc(F)c(Br)c2)cc1 (stereo unspecified)	Dicer processing 5.2
Cc1cc(-c2ccccc2)nc2oc(-c3nnc(SCc4ccc(Cl)cc4)n3C)c(N)c12	none
CCc1ccc(C2c3c(oc4ccccc4c3=O)C(=O)N2c2ccccn2)cc1 (stereo unspecified)	none
Cc1ccc(C(=O)/C=C/Nc2ccc(Cl)cc2)cc1	none
COc1ccc(C2CC(=O)C3=C(C2)Nc2ncnn2C3c2ccccc2)cc1 (stereo unspecified)	none
CCOC(=O)c1cccc(C(=O)O)n1	none
NC(=O)COc1ccc(C2c3c(oc4ccccc4c3=O)C(=O)N2Cc2ccc3c(c2)OCO3)cc1 (stereo unspecified)	none
O=C(COC(=O)c1ccc2ccccc2c1OC(=O)c1ccc(Cl)cc1)c1ccc(Cl)cc1	none
Brc1ccc(CN2CCN(Cc3ccco3)CC2)cc1	Dicer processing 4.5
Cn1c(=O)n(C)c2cc(S(=O)(=O)Nc3ccccc3O)ccc21	none
CN(C)CCN1C(=O)C(O)=C(C(=O)c2cccs2)C1c1ccncc1 (stereo unspecified)	Dicer processing 4.1
